JMJD2A Tudor inh – JMJD2A Tudor domain (human) inhibition; O75164; AlphaScreen JMJD2A-Tudor / H3K4me3 peptide binding; Potency, µM (top dose mostly 114 µM), inactives show at the top dose activity change, negative = inhibition, most hits filed as inhibitors; 390,000 tested, 4.4% active; note: % is set by controls: 0 for no effect and ±100 for the full control effect; nearly all actives have a fitted effect of over 50% in size
HP1b chromo inh – HP1-beta chromodomain-methylated histone interaction inhibition. AlphaScreen HP1-beta / biotin-H3K9me3 peptide binding. Potency, µM (series often up to 114 µM), for the others: at the top dose activity change, negative = inhibition, actives largely listed as inhibitors. P83916. 390,000 tested, 0.56% active; note: nearly all actives have a fitted effect of over 70% in size
Target sequence (P83916 whole entry, looked up): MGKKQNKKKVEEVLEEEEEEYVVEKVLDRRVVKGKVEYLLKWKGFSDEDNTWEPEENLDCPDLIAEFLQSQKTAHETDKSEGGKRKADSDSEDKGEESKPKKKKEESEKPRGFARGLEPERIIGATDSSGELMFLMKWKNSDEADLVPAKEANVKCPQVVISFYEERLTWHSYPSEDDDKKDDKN
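AlphaScreen: HP1-beta (50 nM) preformed 30 min with biotin-H3(1-18)K9me3 peptide (50 nM) in PBS pH 7.4, 0.01% Tween-20. Compound added for 30 min at RT, then streptavidin donor/nickel chelate acceptor beads (10 ug/mL) for 30 min.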
BAZ2B inh – BAZ2B (human) inhibition. Q9UIF8. AlphaScreen BAZ2B-H3K14Ac peptide displacement. Potency, µM (titrated, usually from 114 µM), inactives show top-dose activity change, negative = inhibition, hits mostly inhibitors. 360,000 tested, 4.4% active; note: % is set by controls: 0 for no effect and ±100 for the full control effect; nearly all actives have a fitted effect of over 60% in size
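In this displacement format the biotinylated H3(5-23) peptide acetylated at Lys14 serves as ligand at 50 nM, with BAZ2B at 50 nM in PBS pH 7.4 containing 0.01% Tween-20. Donor and acceptor beads are 10 ug/mL final.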
G9a block – G9a (human) methyltransferase inhibition | Q96KQ7 | G9a H3K9 monomethylation, AlphaScreen, 2 h | Potency, µM (series often up to 102 µM), without a hit: top-dose activity, negative = inhibition, actives largely listed as inhibitors | 350,000 tested, 8.8% active | AID 504332; note: % is set by controls: 0 for no effect and ±100 for the full control effect; nearly all actives have a fitted effect of over 75% in size
Target sequence (Q96KQ7 913-1193 limits assumed): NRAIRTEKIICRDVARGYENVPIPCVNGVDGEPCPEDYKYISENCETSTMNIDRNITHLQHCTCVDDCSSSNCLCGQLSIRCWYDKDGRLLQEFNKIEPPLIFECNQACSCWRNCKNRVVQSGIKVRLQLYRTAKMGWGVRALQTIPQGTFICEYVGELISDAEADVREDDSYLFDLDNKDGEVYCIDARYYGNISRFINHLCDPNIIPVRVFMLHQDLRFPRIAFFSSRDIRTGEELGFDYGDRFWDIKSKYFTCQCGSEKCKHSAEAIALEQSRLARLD
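Readings reflect AlphaScreen signal from monomethyl-H3K9 antibody detection. HMT at 20 nM; substrate b-H3K9 500 nM; cofactor SAM 20 uM; 2 h RT reaction; compounds tested as titrations in qHTS with 15 min preincubation.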
GLS inhibitor – blocks human kidney-isoform glutaminase activity; GLS enzymatic activity, qHTS titration; Potency, µM (titrated, usually from 45.5 µM), inactives show at the top dose activity change, negative = inhibition, usual class: inhibitors; 410,000 tested, 0.21% active; O94925; note: % is set by controls: 0 for no effect and ±100 for the full control effect
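Enzyme dispensed in phosphate buffer (45 mM, pH 8.2, 0.02% Tween-20), compounds pinned in, then 1 mM L-glutamine solution and the glutamate oxidase–HRP–Amplex Red mix added; fluorescence read immediately and again after 30 min at room temperature.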
Active calls of the source: *; ? = inconclusive; · = no result given; [ ] = another dose, or the depositor's remark. In the library only some 10% were active in any assay of this set; here they are far more common. Calls come from the whole dose curve; as a rule, active = well fitted curve in the direction sought with a large enough effect; inconclusive = small, poorly fitted or top-dose-only effect, or another doubt; inactive = no such curve, though single readings can be large; an effect the other way counts as inactive or inconclusive. Potency is the fitted concentration of half-maximal effect.

SMILES	JMJD2A Tudor inh	HP1b chromo inh	BAZ2B inh	G9a block	GLS inhibitor
COc1ccc(-c2ccc(NC(=O)c3ccc(Br)o3)cc2)nn1	-35%	-5%	-27%	45µM*	3%
COC(=O)C1=C(C)OC(N)=C(C#N)C1c1cc2cc(C)ccc2nc1Cl (stereo not given)	-4%	39%	-33%	40µM*	-12%
CCOc1ccc(OCC)c(NC(=O)c2nnn(CC(=O)Nc3cc(Cl)ccc3OC)c2N)c1	-9%	14%	·	-2%[59 µM]	-1%
Cc1ccc2sc(N(CCCN(C)C)C(=O)c3ccc(S(=O)(=O)N(C)C4CCCCC4)cc3)nc2c1C	?	?	?	32µM*	-4%
CCN(CC)CCCOC(=O)c1ccc(OC)cc1O	-16%	17%	-38%	·	3%
CCN(CC(=O)Nc1ccccc1C(F)(F)F)CC(=O)c1[nH]c(C)c(C(C)=O)c1C	·	·	·	·	-6%
Cc1c2cc(O)c(=O)cc-2oc2cc(O)c(O)cc12	1.4µM*	0.71µM*	4.5µM*	7.9µM*	?
CCN1CCN(c2cc(C)c3cc(NC(=S)NCc4cccs4)ccc3n2)CC1	?	-5%[57 µM]	-37%	45µM*	39%
O=C(/C=C/c1ccco1)c1ccc(NC(=O)C23CC4CC(CC(C4)C2)C3)cc1	?	?	35µM*	4.5µM*	-7%
C#CCOCCOCCOCCNc1nc(N2CCOCC2)nc(N2CCN(C(=O)[C@H]([C@@H](C)CC)n3cc(CCCCN)nn3)CC2)n1	?	16%	?	50µM*	-8%
CCn1c(CC(=O)Nc2ccccc2Cl)nnc1SCC(=O)NC1CCCC1	-1%	-3%	-1%	?	1%
CCC(=Cc1ccc(CC)cn1)CC	-4%	15%[57 µM]	?	40µM*	2%
O=C(CNS(=O)(=O)c1ccc(Br)cc1Cl)OCC(=O)c1ccc[nH]1	-25%	21%	-4%	?	3%
O=C(O)c1cccc(NC(=S)NC(=O)c2ccc(-c3ccc(Cl)cc3)o2)c1	?	-25%	?	45µM*	-1%
COc1ccc2sc(N(CCN(C)C)C(=O)c3cc(Cl)sc3Cl)nc2c1	-34%	7%	·	?	3%
CCN(Cc1ccccc1)Cc1c(O)ccc2oc(C)c(C(=O)Nc3ccccc3C)c12	-29%	-2%	-23%	?	14%
Fc1ccc(CN2CCCCCC2)c(F)c1	?	?	?	-9%[12.7 µM]	13%
Cn1c(=O)n(Cc2ccccc2Cl)c2ccccc21	?	?	-7%	33%	-10%
Cc1ccc(Cn2cc(CCC(=O)O)c3ccccc32)cc1	-2%	14%	-25%	45µM*	11%
COc1cccc(CNC(=O)c2ccc3c(c2)S(=O)(=O)N=C2CCCCCN23)c1	-10%	25%	-15%	27%	-1%
COc1ccccc1CCC(=O)N(CCC1=CCCCC1)c1c(N)n(Cc2ccccc2)c(=O)[nH]c1=O	-14%	4%	5%	50µM*	4%
COc1ccc(C2C(C#N)=C(N)Oc3cc(C)n(Cc4ccco4)c(=O)c32)cc1 (stereo not given)	-11%[57.1 µM]	24%	-4%	25µM*	-2%
O=C1Nc2ccccc2/C1=N\c1sc2c(c1C(=O)Nc1ccccc1)CCCC2	?	3%	-25%	13µM*	·
CCOC(=O)c1scc(-c2ccccc2)c1S(=O)(=O)N1CCN(c2ccc(Cl)cc2)CC1	-15%	28%	-31%	13µM*	-6%
CCc1nc(Nc2ccccc2F)c2oc3ccccc3c2n1	-4%	35%	56µM*	50µM*	0%
C=CCc1ccc(OCCCNCc2ccccc2)c(OC)c1	28µM*	?	50µM*	·	1%
Cc1cc(C(=O)COc2cc(F)ccc2[N+](=O)[O-])c(C)n1CC1CCCO1 (stereo not given)	-34%	-21%	·	·	10%
Cc1ccc(S(=O)(=O)Nc2cc(=O)[nH]c(SCC(=O)Nc3ccccc3Cl)n2)cc1	-2%	44%	56µM*	56µM*	-4%
O=C(Cn1c(=O)n(Cc2ccco2)c(=O)c2c3c(sc21)CCCCC3)c1ccccc1	?	2%	-35%	-3%[59 µM]	-11%
